Here are results for 60 compounds from PubChem BioAssay AID588852 (The Scripps Research Institute Molecular Screening Center, 2011).

SMILES strings stand for the structures. In all, about 360,000 compounds went through this assay and about 4,600 (1.3%) were called active.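 The calls were made as follows: active = percent inhibition above its own plate's cutoff, namely the mean of that plate's compound wells plus 3 SD; inactive = the rest.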 What follows is part of a selection rich in actives, with near analogues and random picks from the rest.

Chain of Muscarinic acetylcholine receptor M1 (Homo sapiens) (P11229 whole entry, looked up): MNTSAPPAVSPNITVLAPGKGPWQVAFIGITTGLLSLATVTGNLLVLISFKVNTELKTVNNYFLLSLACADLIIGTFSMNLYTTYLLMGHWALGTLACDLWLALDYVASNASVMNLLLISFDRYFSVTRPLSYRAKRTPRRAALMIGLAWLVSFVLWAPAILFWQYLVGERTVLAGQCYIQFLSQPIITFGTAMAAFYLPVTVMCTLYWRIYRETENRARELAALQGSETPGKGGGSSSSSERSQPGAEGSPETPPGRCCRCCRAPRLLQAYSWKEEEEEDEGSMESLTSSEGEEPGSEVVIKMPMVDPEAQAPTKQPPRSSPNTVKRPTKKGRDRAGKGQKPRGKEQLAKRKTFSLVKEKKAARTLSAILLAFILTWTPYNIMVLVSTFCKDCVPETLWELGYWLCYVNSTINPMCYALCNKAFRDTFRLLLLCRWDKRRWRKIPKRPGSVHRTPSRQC

This experiment has as its target Muscarinic acetylcholine receptor M1 (Homo sapiens) (UniProt P11229). Nature of the experiment: human M1 muscarinic receptor antagonists, primary screen, CHO-K1 cells, Fluo-8 calcium fluorescence, 1536-well (AID 588852).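 Also: peak over basal fluorescence ratio during 140 s after agonist addition; 0% = ACh EC80 plus DMSO and 100% = DMSO alone without agonist.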 Particulars: CHO-K1 hM1, Fluo-8 calcium fluorescence, ACh EC80 antagonist; at 3 µM; hits give high values.
Take `CN1OC[C@@H]2CN(S(=O)(=O)c3cccc4ccccc34)[C@H](c3ccc(N4CCCCC4)cc3)C[C@@H]21`: the inhibition (as a rule, the change of the read-out against control, counted positive when it falls) is 5.74% (inactive).

On to `Cc1ccc(CN2CC(N3CCC(Cc4ccccc4)CC3)CS2(=O)=O)cc1` (stereo not given), for which the inhibition was -11.4% (inactive). With `Cc1cccc(NS(=O)(=O)c2ccc(C)c(C(=O)NCC(c3ccccc3)N(C)C)c2)c1` (stereo not given), the inhibition is -6.04% (inactive). Next, `COc1ccccc1C(CNC(=O)c1cccc(NS(=O)(=O)c2ccc(Br)cc2)c1)N(C)C` (stereo not given): 99.2% (active). Next, `O=C(NCc1ccc2c(c1)OCO2)c1cc2c(s1)CS(=O)(=O)C2`: 4.31% (inactive); `CCNC(=O)COC(=O)/C=C/c1c(C)nn(Cc2cccc(OC)c2)c1Cl`: -14.4% (inactive). As for `COc1ccc(NC(=O)C(CC(C)C)NC(=O)C2CCC(C)CC2)cc1` (stereo not given), the inhibition was 0.68% (inactive). Next, `COc1ccc(-c2cc(C(=O)N(C)Cc3ccccc3)c3ccccc3n2)cc1`: 41% (active); `O=C(CCc1ccc(S(=O)(=O)N2CCOCC2)cc1)OCC(=O)c1ccc(Br)cc1`: 9.26% (inactive); `O=C(CCCOc1ccc(Cl)cc1Cl)NNC(=O)C1CCC1`: -17.9% (inactive). Consider `CCc1ccc([C@@H]2CC(=O)[C@@H]3CN(S(=O)(=O)c4ccc(C)cc4)[C@H](c4ccc(Cl)cc4)C[C@@H]3N2S(=O)(=O)c2ccc(C)cc2)cc1`, for which the inhibition was -3.63% (inactive). As to `COC(=O)c1ccc2nc(-c3cccc(Br)c3)c(Cc3ccc(OC)cc3C)n2c1`, the inhibition was -41.3% (inactive). Next, `COC(=O)c1ccc(NC(=O)CSc2nnc(-c3ccncc3)n2C)cc1`: -9.95% (inactive); `Cc1ccc(C)c(N2CCN(C(=O)CCCCCn3c(=S)[nH]c4ccc(N5CCOCC5)cc4c3=O)CC2)c1`: 39.5% (active). In the case of `CCNC(=O)C1(C)CCCN(C(=O)c2c(C)noc2C)C1` (stereo not given), the inhibition was -8.22% (inactive). To `CCCCC(=O)NNC(=S)NC(=O)C(c1ccccc1)c1ccccc1` belongs 68.7% (active); to `CN(C)C(CNC(=O)c1cccc(S(=O)(=O)Nc2ccc(Br)cc2)c1)c1ccco1` (stereo not given), -0.14% (inactive). As to `C=C(C)c1cccc(C(C)(C)NC(=O)N2CCN(c3ncccn3)CC2)c1`, the inhibition is -3.97% (inactive). For the compound `CC(C)C[C@H](NC(=O)[C@@H]1O[C@H]1C(=O)O)C(=O)NCCCCN=C(N)N`, the inhibition was -28.2% (inactive). For `COc1ccc(S(=O)(=O)NC(C)C(=O)N2CCCCCC2)cc1` (stereo not given), the inhibition was -12.2% (inactive). To `CN1CCN(S(=O)(=O)c2cccc(C(=O)N3CCc4ccccc43)c2)CC1` belongs 6.81% (inactive); to `CCCC(CNC(=O)COC(=O)C1=NNC(=O)CC1)c1ccc(Cl)cc1Cl` (stereo not given), -6.04% (inactive). To `CC(C(=O)c1ccc(-c2ccccc2)cc1)[n+]1cccc(Br)c1` (stereo not given) belongs 35.1% (active). As for `Cc1cc2nc(-c3ccc(Cl)cc3)c(Cc3cccc(F)c3)n2c(C)c1Br`, the inhibition was 0.42% (inactive). As to `CC(=O)N1CCc2c(sc(NC(=O)CCS(=O)(=O)c3ccc(C)cc3)c2C(N)=O)C1`, the inhibition is -9.37% (inactive). On to `CC(C)C1Nc2c(C(=O)O)cccc2C(Nc2ccccc2C(=O)O)C1(C)C` (stereo not given), for which the inhibition was 2.52% (inactive). With `COc1ccccc1NC(=O)COC(=O)c1ccccc1SCC(=O)N1CCCC1`, the inhibition is -4.49% (inactive). With `Cc1cc(Br)cn2c(Cc3cccc(F)c3)c(-c3cccc(Br)c3)nc12`, the inhibition was -3.87% (inactive).

`O=C1NC(O)CCN1C1CC(O)C(CO)O1` (stereo not given): the inhibition was 4.13% (inactive). For the compound `FC(F)(F)Oc1ccccc1C(c1nnnn1C1CCCCC1)N1CCN(C/C=C/c2ccccc2)CC1` (stereo not given), the inhibition was -18.7% (inactive). To `CCc1nc2c(OCc3ccc(Cl)cc3Cl)cccn2c1N(C)C(=O)C(C)C` belongs 2.38% (inactive); to `Nn1c(SCC(=O)Nc2nccs2)nncc1=O`, 11.7% (inactive); to `O=C(Cc1ncc(C(F)(F)F)cc1Cl)Nc1cccc(Br)c1`, 0.3% (inactive).

`COc1ccccc1N1CCN(CCCCOc2ccc(F)cc2)CC1`: the inhibition is 30.4% (active).

Consider `CCCCOc1ccc(CON(C(C)=O)C(C)=O)cc1Cl`, for which the inhibition was 6.46% (inactive). Turning to `COc1ccc(C(C)(O)c2nc(-c3cc(F)cc(F)c3)cs2)cc1` (stereo not given), the inhibition is -4.19% (inactive). For `CCN1CCN(c2ccc([N+](=O)[O-])cc2C(=O)c2ccc(Cl)cc2)CC1`, the inhibition is 96.3% (active). For `CCN(Cc1ccccc1)C(=O)CN1C(=S)NC(C)(C)CC1C` (stereo not given), the inhibition was -5.27% (inactive). For the compound `CN(Cc1ccc(C(F)(F)F)cc1)C(=O)[C@H]1O[C@@H](n2cnc3c(N)ncnc32)[C@H](O)[C@@H]1O`, the inhibition is -26% (inactive). As to `CCCCOC(=O)c1ccc(N2C(=O)CC(N3CCN(C/C=C/c4ccccc4)CC3)C2=O)cc1` (stereo not given), the inhibition is 23.9% (active). To `O=C(COC(=O)c1cc(S(=O)(=O)N2CCOCC2)ccc1F)NC1CC1` belongs -2.77% (inactive); to `CN(C)CCNC(=O)c1cccc(-c2cnc3c(NC=O)cc(-c4cccc(C(F)(F)F)c4)cn23)c1`, 2.76% (inactive). To `O=C1CCc2cc(S(=O)(=O)N3CCC(C(=O)NCc4ccccc4Cl)CC3)ccc2N1` belongs -13.3% (inactive). To `O=C(Nc1c2c(nn1-c1ccccc1)CS(=O)(=O)C2)C1CCCC1` belongs -10.8% (inactive). For the compound `c1ccc2cc(OCCN3CCCC3)ccc2c1`, the inhibition was -1.41% (inactive). Regarding `CC(=O)N1CCN(Cc2cc(=O)oc3cc(C)ccc23)CC1`, the inhibition is -6.95% (inactive). Next, `CC(=O)Nc1ccc(OC(=O)COc2ccc(Br)cc2)cc1`: 1.05% (inactive). In the case of `Cc1cc(C)cc(C(=O)NCCN2CCOCC2)c1`, the inhibition was -11.1% (inactive).

For the compound `CN(C)CCOc1ccc(Cl)cc1C(C)(C)C`, the inhibition was 66.2% (active). `Cc1ccc(N(Cc2cc3ccccc3[nH]c2=O)C(=O)c2cccs2)cc1`: the inhibition is -3.76% (inactive). Consider `Cn1c(SCC(=O)N2CCCc3ccccc32)nc2ccccc2c1=O`, for which the inhibition is 31.9% (active).

Consider `CN(CC(=O)NCCc1ccccc1)S(=O)(=O)c1cnc[nH]1`, for which the inhibition is -5.57% (inactive). On to `COC(=O)c1ccc(NC(=O)CN(c2ccc(C)cc2)S(=O)(=O)c2c(C)n[nH]c2C)cc1`, for which the inhibition is -8.36% (inactive). Next, `COc1cc(S(=O)(=O)N(Cc2cccs2)C2CC2)ccc1-n1cnnn1`: -5.47% (inactive); `O=C(Cn1cc(C(F)(F)F)ccc1=O)Nc1ccc2c(c1)OCCO2`: -0.29% (inactive); `COc1ccc(CN(C)C(=O)c2cc(-c3ccc(C)cc3C)nc3ccccc23)c(OC)c1OC`: 26.6% (active). Next, `CC(C)c1ccc2oc(=O)cc(CN3CCN(Cc4ccccc4)CC3)c2c1`: -7.34% (inactive). Take `CC1(c2cccc(Br)c2)NC(=O)N(CC(=O)NCCC2=CCCCC2)C1=O` (stereo not given): the inhibition was -4.07% (inactive). Next, `CCCCN1C(=O)/C(=C/C=C2/C=Cc3ccccc3N2CC)SC1=S`: -7.59% (inactive); `CSCCC(NC(=O)c1ccccc1)C(=O)N1CCN(Cc2ccc(Cl)cc2)CC1` (stereo not given): 31.4% (active).
